Test results reported in ChEMBL document CHEMBL4513216, “Probing the Open Global Health Chemical Diversity Library for Multistage-Active Starting Points for Next-Generation Antimalarials” (ACS Infect Dis, 2020).
The whole screen tested about 69,000 compounds, of which about 8,600 (12%) showed an effect of 50% or more. Many of the other results were omitted from the sample, so strong results are more common in it than they were.

These compounds were tested on Plasmodium berghei (assay: Screen against P. berghei liver stage (PbLuc), transformed with Luciferase, at 10uM). Conditions: tested at 10 uM.
Format: functional, HepG2

| Structure (SMILES) | INHIBITION [%] |
| --- | --- |
| Cn1ccc2ccc(C(=O)N3CCN(C(=O)N4CCOCC4)CC3)cc21 | 40.1 |
| COCCN1C2(CCN(CC3CC3)C2)c2ccccc2S1(=O)=O (stereo not given) | -54.9 |
| CNc1cccc(C2CCN(C(C)=O)CC2)n1 | -9.51 |
| c1ccc2c(N3CCCCC3Cn3cccn3)ncnc2c1 (stereo not given) | 11.575 |
| Cc1cc(C)n(CCCNc2ncnc3c2NC(=O)CN3)n1 | 57.3 |
| CSc1nccc(N2CCC3(CCCN(CC4CC4)C3)C2)n1 (stereo not given) | -21.9 |
| COCCN1Cc2ccccc2C2(CCN(C(=O)c3ccno3)CC2)C1 | -1.36 |
| NC(=O)NCC1CCCCN1C(=O)c1cccc(Cl)c1 (stereo not given) | -17.4 |
| CC(C)n1nc(CN2CCOCC2)c2c1CN(Cc1ccsc1)C2 | -18.2 |
| COc1ccc(C(=O)N2CCOC3(CNCCOC3)C2)c(OC)n1 (stereo not given) | 53.6 |
| C[C@H]1C[C@@H]2CCN(C(=O)c3cnccn3)C[C@H]2O1 | 7.31 |
| COc1cc(OC)cc(-c2cc(CN)nc3ccnn23)c1 | -18.2 |
| Cc1ccc(N2CCCN(C(=O)CC3C=CCC3)CC2)nn1 (stereo not given) | -0.113 |
| Cc1cccc(OCCCNC(=O)NC(C)c2nncn2C)c1 (stereo not given) | 15.9 |
| O=C(c1ccco1)N1CCCC2(CN(Cc3ccoc3)CCO2)C1 (stereo not given) | -8.25 |
| CCc1ncncc1C(=O)NCCNS(=O)(=O)c1ccc(C)cc1 | -70.7 |
| CN(C)C(=O)CN1C[C@H]2CC[C@@H](C1)N(C(=O)CCCn1cncn1)C2 | 8.07 |
| CN(Cc1ccc2c(c1)OCCO2)c1ncc(S(N)(=O)=O)s1 | 54.4 |
| CC(C)Cc1noc(-c2ccc(NCc3noc(C(C)C)n3)nc2)n1 | -26 |
| CC(=O)NC1CCN(C(=O)Nc2cccc(SC(F)F)c2)CC1 | 27.9 |
| Cc1cccc(-c2nc(N)nc3c2CN(C(=O)c2cc(C)n[nH]2)C3C)c1 (stereo not given) | 58.9 |
| Cc1cc(=O)[nH]c(=O)n1-c1cccc(Cl)c1Cl | 17.1 |
| O=C1[C@H]2CN(CC3CCOCC3)C[C@H]2CN1Cc1cccc(F)c1 | -53.6 |
| Cc1cc2c(c(=O)n1CCC(=O)O)C=CC(C)(C)O2 | 10.9 |
| Cc1cnn(CC2CCCN2Cc2coc(-c3cccc(F)c3)n2)c1 (stereo not given) | 80.8 |
| Cc1csc2ncnc(N3CCC(Cn4cc(C(C)(C)O)nn4)CC3)c12 | 84.2 |
| NC(=O)CN1CC(c2nc(C3CC3)no2)C1 | 19.8 |

| Structure (SMILES) | INHIBITION [%] |
| --- | --- |
| O=C(NCCO)NCC(c1ccccc1)N1CCc2sccc2C1 (stereo not given) | 5.91 |
| COc1cccc2ccc(N3CCC(O)(c4ccc(C)cn4)CC3)nc12 | -44.2 |
| Cn1nc(C2CC2)cc1C(=O)N1CCC(c2nnsc2S(C)(=O)=O)CC1 | 18.14 |
| N#Cc1ccc(NCC(O)c2ccco2)c(C(F)(F)F)c1 (stereo not given) | 25.7 |
| COc1cccc2c1ccn2CCNC(C)=O | 21 |
| Cc1cc(C)n(CC2CCCN2C(=O)c2cncnc2C)n1 (stereo not given) | -2.1 |
| CNc1cc(C2CCCN(S(=O)(=O)c3cn[nH]c3)C2)ccn1 (stereo not given) | 28 |
| CC1CCCCN1C(=O)c1n[nH]c(=O)c2ccccc12 (stereo not given) | 60.2 |
| CN1C[C@H](O)[C@]2(CCN(Cc3ccc(OC(F)(F)F)cc3)C2)S1(=O)=O | 26 |
| CCC(CC)c1nnc(NC(=O)NC(C)Cn2cccn2)s1 (stereo not given) | 27.4 |
| Cn1cc(Cl)c(C(=O)N2CCc3nc4sccc4c(=O)n3CC2)n1 | -9.32 |
| CCCNC(c1ccc(F)cc1)c1cccnc1 (stereo not given) | 42.1 |
| O=C(C1CCCCC1)N1CCCC([C@@H]2C[C@H](C(F)F)n3ncnc3N2)C1 (stereo not given in full) | 25.26 |
| CC(=O)Nc1cccc2c1ccn2CC(=O)Nc1n[nH]c(CC(C)C)n1 | 71.3 |
| Cc1nn(C)c2c(N3CCN(C)CC3)nc(C3CC3)nc12 | 21.5 |
| Cc1nc(N2CCN(C)CC2)ncc1C(=O)N1CC[C@](C)(O)[C@H](C)C1 | -10.2 |
| COc1ccc(CCNC(=O)N2CCCC(c3nncn3C)C2)cc1 (stereo not given) | -12.1 |
| CC(=O)N1CCc2cc(Cl)cc(Cl)c2C1 | 37.7 |
| CCn1cc(CNC2CCN(c3cccc(C)c3C)CC2)cn1 | -12.1 |
| CC(Cn1cc(Br)cn1)C(=O)Nc1ccncc1 (stereo not given) | -24.7 |
| CC(C)c1cc(C(=O)N2CCCC3(CCNC3)C2)no1 (stereo not given) | 40.2 |
| Cn1cc(C(=O)N2CCCC(Cc3cnccn3)C2)cn1 (stereo not given) | -12.2 |
| CCc1nc2ccccc2c(=O)n1CC1(O)CCN(C(=O)C(C)C)CC1 | 35.2 |
| CCN(C(=O)CN1CCCC1c1c(C)nn(C)c1OC)C1CC1 (stereo not given) | -23.3 |
| CN(Cc1ccco1)C(=O)CN1CCOC(Cn2cccn2)C1 (stereo not given) | -53.5 |
| CN(C)C(=O)[C@@H]1CCO[C@@H]2CCN(CCc3ccccc3)C[C@@H]21 | 28.5 |
| Cc1noc(C)c1CN1C[C@@H](OCc2ccccn2)[C@H]2OCCC[C@H]21 | -14.4 |

| Structure (SMILES) | INHIBITION [%] |
| --- | --- |
| O=C(CCC1CCCCC1)NCc1nnc2ccccn12 | -18.7 |
| Cc1nnc(CCNC(=O)[C@H]2CNC[C@@H](C(=O)N3CCCC3)C2)s1 | -5.08 |
| O=S(=O)(c1cncc(F)c1)N1CCC2(CCOC2)C1 (stereo not given) | -15.4 |
| Cc1cccc(OCC2CCCN(C(=O)CCn3ccccc3=O)C2)c1 (stereo not given) | -10.2 |
| CNc1nc2c(c(C(=O)N3CCCC3)n1)CN(C(=O)C1CCCC1)CC2 | 43.4 |
| Cc1ccc(CN2C[C@@H]3C[C@H](C(=O)Nc4cccnc4)[C@H](C2)O3)cc1 | 64.9 |
| CCOc1ccccc1OC1CCN(C(=O)c2csnn2)CC1 | 15.3 |
| O=C(O)CN1CCCC2(CCN2Cc2cccc(F)c2)C1 (stereo not given) | 44.8 |
| Cc1nc(CN2CCN(S(=O)(=O)N3CCOCC3)CC2)oc1C | 31.2 |
| Cc1nccn1CCC1CCCCN1C(=O)c1ccc2nonc2c1 (stereo not given) | -17.5 |
| O=C(NCc1nnc2n1CCCC2)N1CCc2sccc2C1 | 5.7 |
| CCN1CCN(C(=O)c2cnc(Cc3c(Cl)cccc3Cl)nc2O)CC1 | 8.11 |
| CN(Cc1ccco1)C(=O)CN1CCOC(Cn2cncn2)C1 (stereo not given) | -0.219 |
| Cn1nccc1-c1nc2c(cc1C(=O)O)CCN(CC1CC1)CC2 | -10.3 |
| CC(NC(=O)N(C)CCOc1ccccc1F)c1nncn1C (stereo not given) | 7.08 |
| CC(C)OCc1ncn2c1CN(CC1CC1)CCC2 | 66 |
| N#Cc1ccc(N2CCC3(CC2)CC(Oc2cccnc2)CO3)cc1 (stereo not given) | 73.3 |
| NC(=O)CN(Cc1ccc(Br)cc1)C(=O)c1ccncc1 | -9.51 |
| CC(NCC(=O)NCC(=O)Nc1ccc(F)cc1)c1cccs1 (stereo not given) | 0.734 |
| CN(C)S(=O)(=O)N1CCC(c2ccncn2)CC1 | -9.32 |
| COCCN1CCC2(CCN(Cc3cccs3)CC2)C1=O | -3.12 |
| Cc1ccc(CNCC(C)Oc2ccccn2)cc1 (stereo not given) | -6.11 |
| CSc1ncccc1C(=O)Nc1ccc(Cn2ccccc2=O)cc1 | 9.16 |
| COC(=O)c1cc(OC)c(OC)cc1N(C)S(C)(=O)=O | 44.3 |
| CSCC(=O)N(C)Cc1ccc(N(C)C)cc1 | 47.4 |
| Cc1cc(N2CCC(O)CC2)nc(C2CCCN2C)n1 (stereo not given) | 9.6 |
| CCC1=N[C@@]2(CC[C@@H]3CN(CC4CC4)C[C@@H]32)C(=O)N1C | 24.5 |

| Structure (SMILES) | INHIBITION [%] |
| --- | --- |
| O=C(NC1CC1)[C@@H]1CCO[C@@H]2CCN(C3CCOCC3)C[C@H]21 | -48.2 |
| N#CCCN(C(=O)CN1CCCC1c1ccccc1Cl)c1ccccc1 (stereo not given) | 67.1 |
| O=C(CN1CC(c2nc(C3CC3)no2)C1)N1CCOCC1 | 29.7 |
| c1cncc(CO[C@H]2CO[C@@]3(CCN(Cc4ccoc4)C3)C2)c1 | -0.79 |
| CCN1CC2(CC1=O)CN(C(=O)C(C)C)CCN(S(=O)(=O)CC)C2 (stereo not given) | 52.3 |
| O=C(NCC1CCCCC1)N1C[C@@H]2C[C@H](C(=O)N3CCOCC3)[C@H](C1)O2 | 22.2 |
| CC(NC(=O)Nc1nccs1)c1cccnc1 (stereo not given) | 54.8 |
| CC(C#N)NS(=O)(=O)c1cccc(C(C)C)c1 (stereo not given) | 22.3 |
| CCNc1c(NC(=O)NCCOC)c(=O)oc2ccccc12 | 69.9 |
| CCOC(=O)c1c(NC(=O)CN2CCN(C(C)=O)CC2)sc(C)c1C | -13.5 |
| C[C@@H]1CN(C(=O)[C@H]2CCCO2)C[C@]12CCN(c1ccsc1)C2=O | 49.7 |
| CCn1cc(CN2CCCC(c3[nH]ncc3-c3ccc(C)cc3)C2)cn1 (stereo not given) | 70.9 |
| Cc1noc(C)c1S(=O)(=O)NC(=O)COc1ccc2c(c1)CCC2 | 45.3 |
| Cc1nn(C)c(N(C)C)c1CNCc1cccnc1N(C)C | -17.4 |
| COCCCC(=O)N(CCC(=O)O)Cc1ccc(F)c(F)c1 | 23.1 |
| CC(C)NC(=O)NC[C@H]1OC[C@@H](NCc2ccccc2F)[C@@H]1O | 58.5 |
| CC(C)(C)NCc1nn(Cc2ccccc2)nc1-c1ccccc1 | 45.8 |
| Cc1nonc1-c1nc(C(C)C)nn1-c1ccc2c(c1)OCO2 | 82 |
| Cc1ccc(CC(=O)N2CCOCC2c2ncon2)cc1 (stereo not given) | 19.4 |
| COc1cc2[nH]c(C(=O)O)cc2c(OC)c1C | -13.1 |
| COCc1nc(C(=O)NS(=O)(=O)c2ccc(Cl)cc2F)cs1 | -64.25 |
| CN1CCN(Cc2cccnc2)C2(CCN(C3CCOCC3)C2)C1=O (stereo not given) | -33.9 |
| O=C(NCC1CC1)C1CCC2(CCN(C(=O)c3cccs3)CC2)O1 (stereo not given) | -14.7 |
| CN(Cc1ccncc1)C1COC2(CCN(Cc3cccs3)CC2)C1 (stereo not given) | 4.57 |
